Test results published in PubChem BioAssay AID1159580 (chemical genetic matrix, 2015).
Where “and” joins values, the source holds several entries; their conditions need not be identical. Equal values may be shown once. About 2,000 (36%) of roughly 5,500 compounds were called active. Roughly 18% stayed inconclusive and do not appear here. Cut-off read from the data, not from the text of the source: active = normalized growth mostly below about 0.91 (no sharp cut-off); inconclusive = no clear call, values can overlap the other calls; inactive = mostly above about 0.92. This is one part of the list.

Assay: chemical genetic growth profiling, strain panel (AID 1159580);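 note: tested at 20 µM; growth read once vehicle control cultures reached saturation at 30 °C; 1 = growth at the plate median or of vehicle wells; lower values mean less growth of the strain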
Conditions: S. cerevisiae deletion strains, growth OD

Measured: normalized growth

CC(C)CCCC(C)[C@H]1CCC2C3C(=O)C=C4C[C@@H](O)CC[C@]4(C)C3CC[C@@]21C (some centres not stated)
inactive: locus YAL013W, strain DEP1, hits give low values 1.02 | locus YAL021C, strain ccr4, hits give low values 0.974 | locus YAL026C, strain drs2, hits give low values 1.02 | locus YAL030W, strain snc1, hits give low values 0.996 | locus YBL061C, strain skt5, hits give low values 1.01 | locus YBR009C, strain hhf1, hits give low values 1.06 | locus YBR021W, strain FUR4, hits give low values 1.05 | locus YBR023C, strain chs3, hits give low values 1.01 | locus YBR171W, strain sec66, hits give low values 1 | locus YBR229C, strain ROT2, hits give low values 1.06 | locus YBR231C, strain swc5, hits give low values 1.05 | locus YBR279W, strain paf1, hits give low values 1.01 | locus YCL011C, strain gbp2, hits give low values 0.994 | locus YCL016C, strain dcc1, hits give low values 1 | locus YCL029C, strain bik1, hits give low values 1.03 | locus YCL061C, strain MRC1, hits give low values 1.01 | locus YCL069W, strain vba3, hits give low values 0.996 | locus YCR088W, strain abp1, hits give low values 0.991 | locus YDL005C, strain med2, hits give low values 0.994 | locus YDL035C, strain GPR1, hits give low values 1.04 | locus YDL040C, strain nat1, hits give low values 0.982 | locus YDL074C, strain BRE1, hits give low values 1.04 | locus YDL101C, strain DUN1, hits give low values 1.04 | locus YDL185W, strain tfp1, hits give low values 1.04 | locus YDL192W, strain arf1, hits give low values 1.06 | locus YDR001C, strain nth1, hits give low values 1.01 | locus YDR069C, strain doa4, hits give low values 1 | locus YDR101C, strain arx1, hits give low values 1.04 | locus YDR137W, strain rgp1, hits give low values 0.946 | locus YDR150W, strain NUM1, hits give low values 1.01 | locus YDR159W, strain sac3, hits give low values 1.06 | locus YDR162C, strain NBP2, hits give low values 1.07 | locus YDR195W, strain ref2 0.997 | locus YDR297W, strain sur2, hits give low values 0.996 | locus YDR318W, strain mcm21, hits give low values 1.03 | locus YDR334W, strain swr1, hits give low values 0.975 | locus YDR335W, strain msn5, hits give low values 1.01 | locus YDR388W, hits give low values 1.02 | locus YDR392W, strain spt3, hits give low values 0.968 | locus YDR502C, strain sam2, hits give low values 1.02 | locus YEL003W, strain gim4, hits give low values 0.996 | locus YEL037C, strain rad23, hits give low values 1.01 | locus YEL061C, strain CIN8 (second series), hits give low values 1 | locus YEL061C, strain CIN8, hits give low values 1.01 | locus YER015W, strain faa2, hits give low values 1.01 | locus YER016W, strain bim1, hits give low values 0.994 | locus YER110C, hits give low values 1.04 | locus YER111C, strain swi4, hits give low values 1 | locus YER155C, strain BEM2 (second series), hits give low values 1.03 | locus YER155C, strain BEM2, hits give low values 1.01 | locus YER167W, strain BCK2, hits give low values 1.03 | locus YFR010W, strain ubp6, hits give low values 1.02 | locus YGL078C, strain dbp3, hits give low values 1.04 | locus YGL086W, strain mad1, hits give low values 1.01 | locus YGL167C, strain pmr1, hits give low values 1.01 | locus YGL173C, strain kem1, hits give low values 1 | locus YGL227W, strain vid30, hits give low values 1.01 | locus YGL248W, strain PDE1, hits give low values 1.04 | locus YGL253W, strain hxk2, hits give low values 0.93 | locus YGR135W, strain pre9, hits give low values 1.04 | locus YGR229C, strain SMI1, hits give low values 1.08 | locus YGR252W, strain gcn5, hits give low values 1.05 | locus YHR013C, strain ard1, hits give low values 1.02 | locus YHR027C, strain rpn1, hits give low values 0.992 | locus YHR030C, strain SLT2, hits give low values 1.01 and 0.966 | locus YHR079C, strain IRE1 (second series), hits give low values 1.02 | locus YHR079C, strain IRE1, hits give low values 1.01 | locus YHR094C, strain hxt1, hits give low values 1.04 | locus YHR129C, strain ARP1, hits give low values 1.03 | locus YHR142W, strain chs7, hits give low values 0.918 | locus YHR200W, strain rpn10, hits give low values 1 | locus YIL066C, strain RNR3, hits give low values 1.04 | locus YIL073C, strain SPO22, hits give low values 1.28 | locus YIL125W, strain kgd1, hits give low values 1.02 | locus YIR030C, strain dcg1, hits give low values 1.04 | locus YJL092W, strain hpr5, hits give low values 0.996 | locus YJL095W, strain BCK1 (second series), hits give low values 0.998 | locus YJL095W, strain BCK1, hits give low values 1.05 and 0.966 | locus YJL115W, strain asf1, hits give low values 1.01 | locus YJL129C, strain trk1, hits give low values 0.958 | locus YJL134W, strain LCB3, hits give low values 1.01 | locus YJL154C, strain vps35, hits give low values 1.01 | locus YJL164C, strain tpk1, hits give low values 0.966 | locus YJL166W, strain qcr8, hits give low values 1 | locus YJL168C, strain set2, hits give low values 1.03 | locus YJL187C, strain SWE1 (second series), hits give low values 1.04
active: locus YGL240W, strain doc1, hits give low values 1.13 [resistant]
